{
  "source": "ChEMBL document CHEMBL4513146",
  "about": "“CO-ADD screening of Karazin Kharkiv National University (Ukraine) compounds”",
  "note": "Potency and affinity values are given separately.",
  "data": [
    {"system": "Escherichia coli", "conditions": "Concentration 32 ug.mL-1;; ASSAY_TEST Inhibition of Bacterial Growth; detection method Absorption (OD600); MEDIA CAMHB; plate type 384well; NBS; CORNING #3640; time 18 hr", "units": {"Inhibition": "%"}, "values": [
      {"smiles": "Cc1cc2nn(CC(=O)Nc3cc(F)ccc3C)c(=O)n2c(Nc2ccc(F)cc2)n1", "Inhibition": -5.18},
      {"smiles": "CCCN(C)c1nccn2c(=O)n(CC(=O)Nc3cccc(SC)c3)nc12", "Inhibition": -2.46},
      {"smiles": "COc1ccc(-c2cc3c4nn(CC(=O)Nc5c(C)cc(C)cc5C)c(=O)n4ccn3n2)cc1", "Inhibition": 4.81},
      {"smiles": "CC(C)Cn1c(=O)c2ccc(C(=O)NC3CCCCC3)cc2n2c(=O)n(CC#N)nc12", "Inhibition": -0.16},
      {"smiles": "Cc1cc(NC(=O)Cn2c(=O)c3nnc(C(C)C)n3c3ccccc32)ccc1Br", "Inhibition": 0},
      {"smiles": "Cc1ccc(-c2ccc3nn(CC(=O)NCc4ccc(Cl)cc4)c(=O)n3n2)cc1C", "Inhibition": -5.52},
      {"smiles": "O=C(Cn1nc2c(Sc3ccccc3)nccn2c1=O)Nc1cc(F)ccc1F", "Inhibition": -13.52},
      {"smiles": "Cc1ccc(-c2cc3c4nn(CC(=O)Nc5cc(F)ccc5C)c(=O)n4ccn3n2)cc1C", "Inhibition": -4.51},
      {"smiles": "CCc1nnc2c(SCC(=O)Nc3cc(Cl)ccc3C)nc3ccccc3n12", "Inhibition": -0.41},
      {"smiles": "O=C(CSc1nnc2c(=O)n(-c3ccccc3)ccn12)Nc1cccc(Cl)c1", "Inhibition": -12.66},
      {"smiles": "CSc1cccc(NC(=O)Cn2nc3c(Sc4cccc(F)c4)nccn3c2=O)c1", "Inhibition": -0.46},
      {"smiles": "CN(C(=O)Cn1nc2n(Cc3cccs3)c(=O)c3sccc3n2c1=O)c1ccccc1", "Inhibition": -16.81},
      {"smiles": "CC(C)c1nnc2c(=O)n(CC(=O)Nc3cccc(Br)c3)c3ccccc3n12", "Inhibition": -0.75},
      {"smiles": "COC(=O)c1sccc1NC(=O)Cn1nc2c(Oc3ccccc3)nc3ccccc3n2c1=O", "Inhibition": 0.17},
      {"smiles": "COc1ccc(NC(=O)Cn2nc3ccc(SCc4ccc(Cl)cc4)nn3c2=O)cc1OC", "Inhibition": -7.61},
      {"smiles": "CCOc1ccc(N(Cc2ccccc2)S(=O)(=O)c2ccc3nncn3c2)cc1", "Inhibition": -1.41},
      {"smiles": "COc1ccc(Cl)cc1NC(=O)CSc1nc2ccccc2n2c(C(C)C)nnc12", "Inhibition": -1.47},
      {"smiles": "O=c1c2nnc(SCc3ccccc3Cl)n2ccn1-c1ccc(F)cc1", "Inhibition": -4.39},
      {"smiles": "Cc1cccc(NC(=O)Cn2nc3c(SC4CCCCC4)nccn3c2=O)c1C", "Inhibition": 2.06},
      {"smiles": "CCc1cccc(NC(=O)Cn2nc3c(SCc4ccc(Cl)cc4)nccn3c2=O)c1", "Inhibition": -12.19},
      {"smiles": "Cc1ccc(CSc2nnc3c(=O)n(-c4ccc(Br)cc4)ccn23)cc1", "Inhibition": -2.08},
      {"smiles": "Cc1oc(-c2cccc(Cl)c2)nc1CSc1nc2ccccc2n2c(C(C)C)nnc12", "Inhibition": -2.96},
      {"smiles": "CCc1nnc2ccc(S(=O)(=O)N(Cc3ccc(OC)cc3)c3cccc(F)c3)cn12", "Inhibition": -12.26},
      {"smiles": "Cc1ccc(Oc2nccn3c(=O)n(CC(=O)Nc4ccc(Br)cc4F)nc23)cc1", "Inhibition": -0.38},
      {"smiles": "Cc1cccc(CN(c2ccc(C(C)C)cc2)S(=O)(=O)c2cccn3c(C)nnc23)c1", "Inhibition": -1.18},
      {"smiles": "COc1ccc(-c2cc3c4nn(CC(=O)Nc5ccc(F)cc5)c(=O)n4ccn3n2)cc1", "Inhibition": -7.82},
      {"smiles": "COc1ccc(CNC(=O)CCc2nnc3ccc(-c4ccccc4)nn23)cc1OC", "Inhibition": -2.82},
      {"smiles": "Cc1nnc2ccc(S(=O)(=O)N(Cc3ccccc3)c3ccc(F)cc3)cn12", "Inhibition": -1.95},
      {"smiles": "Cc1cc2nn(CC(=O)Nc3cc(F)ccc3F)c(=O)n2c(Nc2ccc(C)c(F)c2)n1", "Inhibition": -8.4},
      {"smiles": "CCCCn1c(=O)c2sccc2n2c(=O)n(CC(=O)N(C)c3ccccc3)nc12", "Inhibition": -12.98},
      {"smiles": "Cc1ccc(Cl)cc1NC(=O)CSc1nc2ccccc2n2c(C)nnc12", "Inhibition": -3.62},
      {"smiles": "CCC(Sc1nnc2c(=O)n(-c3cccc(OC)c3)ccn12)C(=O)Nc1cc(F)ccc1F", "note": "(stereo not given)", "Inhibition": -7.17},
      {"smiles": "COc1cccc(-c2nc(CSc3nc4ccccc4n4c(C(C)C)nnc34)c(C)o2)c1OC", "Inhibition": -1.56},
      {"smiles": "Cn1c(=O)c2sccc2n2c(=O)n(CCOc3ccccc3)nc12", "Inhibition": -12.23},
      {"smiles": "O=S(=O)(c1ccc2nncn2c1)N(Cc1ccc(F)cc1)c1ccc(F)c(F)c1", "Inhibition": -13.53},
      {"smiles": "Cc1cccc(NC(=O)Cn2nc3c4cc(-c5ccc(F)cc5)nn4ccn3c2=O)c1C", "Inhibition": -5.27},
      {"smiles": "O=C(CSc1nnc2c(=O)n(-c3ccccc3)ccn12)N1CCN(c2ccc(F)cc2)CC1", "Inhibition": -1.4},
      {"smiles": "Cc1ccc(NC(=O)Cn2nc3c(SCc4ccc(Cl)cc4)nccn3c2=O)c(C)c1", "Inhibition": -3.69},
      {"smiles": "O=C(Cn1nc2ccc(SCc3ccc(Cl)cc3)nn2c1=O)NCc1ccccc1", "Inhibition": -9.37},
      {"smiles": "Cc1ccc(-c2ccc3nnc(CCC(=O)NCc4cccc(Br)c4)n3n2)cc1C", "Inhibition": -5.02}
    ]}
  ]
}
